This is an account of results in PubChem BioAssay AID1671448 (Corson Lab, School of Medicine, Indiana University, 2021).

Out of some 20,000 compounds screened, about 660 (3.3%) were called active.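 The calls were made as follows: active = enzyme reaction rate more than 3 SD below the solvent-only control wells on the same plate; inactive = the rest.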 For the sample, actives were picked, then their nearest neighbours and some compounds at random.

Ferrochelatase, mitochondrial (Homo sapiens), sequence (P22830 whole entry, looked up): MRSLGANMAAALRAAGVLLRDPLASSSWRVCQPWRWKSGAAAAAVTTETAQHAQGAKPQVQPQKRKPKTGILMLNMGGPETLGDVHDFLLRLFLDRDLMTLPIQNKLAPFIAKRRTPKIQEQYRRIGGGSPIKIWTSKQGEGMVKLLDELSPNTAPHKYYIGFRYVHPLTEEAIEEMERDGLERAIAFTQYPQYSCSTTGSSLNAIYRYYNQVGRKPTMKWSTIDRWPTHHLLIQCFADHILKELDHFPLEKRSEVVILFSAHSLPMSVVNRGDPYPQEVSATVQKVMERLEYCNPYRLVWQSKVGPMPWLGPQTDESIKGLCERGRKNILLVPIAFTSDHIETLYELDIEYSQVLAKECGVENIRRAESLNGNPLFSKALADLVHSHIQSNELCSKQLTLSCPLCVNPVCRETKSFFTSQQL

The test addresses Ferrochelatase, mitochondrial (Homo sapiens) (UniProt P22830). Nature of the test: inhibitors of human ferrochelatase, primary screen, biochemical, purified FECH, Ni-mesoporphyrin absorbance (AID 1671448). To be noted: Ni-mesoporphyrin absorbance 550 nm, screened at 10 µM (by protocol).
`CC(C)(C)c1ccc(-c2nc3nc(CNc4ccccc4Cl)cc(=O)n3[nH]2)cc1`: the compound was classed as active. Then `CCc1cc(Sc2ccccc2NC(=O)Cc2ccccc2)n2nc(C)nc2n1`, with “inactive”; and `COc1cccc(Cn2c(CNS(=O)(=O)c3cccc(Cl)c3)nc3cccnc32)c1`, with “inactive”; and `COc1ccc(OC)c(Nc2nc(N(C)C)nc3c2cnn3-c2ccccc2)c1`, with “inactive”. Take `Cc1ccc(C2=CC(c3c(F)cccc3Cl)n3nc(NC(=O)c4ccco4)nc3N2)cc1` (stereo not given): the outcome was inactive. For the compound `Cc1ccccc1C(C(=O)N1CCCOCC1)N(C)C` (stereo not given), the compound was classed as inactive. As for `O=C(CN1CCN(Cc2ccccc2Cl)S1(=O)=O)Nc1ccccc1Cl`, the compound was called inactive. For the compound `Cc1ccccc1S(=O)(=O)N1CCN(Cc2nc3cccnc3n2-c2ccccc2)CC1`, the compound was called inactive. Turning to `COc1ccc(CNc2nc3nc(CN4CCN(c5ccccc5OC)CC4)cc(=O)n3[nH]2)cc1`, the call was active.

In the case of `OCc1csc(N2CCC(CO)(Cc3ccccc3Cl)CC2)n1`, the result was inactive. As to `CCOc1ccc(S(=O)(=O)NCCn2c(-c3ccccc3)nc3cccnc32)cc1`, the compound was classed as inactive. Then `Cc1cc(Sc2ccc(NC(=O)Nc3ccc(F)c(Cl)c3)cc2)n2ncnc2n1`, with “inactive”; and `CCC1=C(c2ccc(OC)cc2)S(=O)(=O)N(CC(=O)Nc2cccc(Cl)c2)C1=O`, with “inactive”; and `COc1ccc(CNc2nc3nc(CNc4ccc(C)c(Cl)c4)cc(=O)n3[nH]2)cc1`, with “inactive”. Consider `CC(C(=O)NCCc1ccc(S(N)(=O)=O)cc1)N1C(=O)CC(C)(C)Sc2ccccc21` (stereo not given), for which the call was inactive. In the case of `COCCNC(=O)Cn1c(C(=O)OC)cc2ccsc21`, the call was inactive. Regarding `Cc1cc(C)cc(C(=O)NCCn2c(-c3ccccc3)nc3cccnc32)c1`, the compound was classed as inactive. Then `O=C(c1ccncc1)N1CC[C@@H](c2ccc3ccccc3c2)[C@H](O)C1`, with “inactive”; and `Cc1cccc(CN2CCCN(CC(=O)Nc3ccc(Cl)cc3)S2(=O)=O)c1`, with “inactive”.

`COc1ccccc1-c1cc2n(C)c(C)c(CCC(=O)Nc3ccccc3F)c(=O)n2n1`: the compound was classed as inactive. Then `CN1CCC(Cc2noc(CCc3nc4cccnc4n3C)n2)CC1`, with “inactive”; and `COc1ccccc1C(=O)Nc1ccccc1Sc1c(C)c(C)nc2nc(-c3ccccc3)nn12`, with “inactive”.

Take `COc1cccc(C(=O)N(Cc2nc3nc(C)cc(C)n3n2)c2ccccc2)c1`: the compound was called inactive.

Regarding `COc1ccccc1CNc1nc2nc(CNc3ccc(F)cc3)cc(=O)n2[nH]1`, the compound was classed as inactive.

As to `CCc1cccc(NS(=O)(=O)c2ccc3c(c2)CCN3C(=O)CCC(=O)N2CCOCC2)c1`, the call was inactive.

Consider `CN(C)c1ccc(CNC(=O)c2nc(N3CCCC3)c3oc4ccccc4c3n2)cc1`, for which the result was inactive.

`CCc1cc(Sc2ccc(NC(=O)Cc3cccs3)cc2)n2ncnc2n1`: the result was inactive.

In the case of `Cc1ccc(-c2cc(N3CCN(S(=O)(=O)c4ccccc4)CC3)ncn2)cc1`, the compound was classed as inactive.

Take `CC(C)CNc1nc(Nc2ccc(Cl)cc2)c2cnn(-c3ccccc3)c2n1`: the compound was classed as inactive. Then `Cc1cc2nc(COc3ccc(Cl)cc3NC(=O)COc3ccccc3C)cc(=O)n2o1`, with “inactive”; and `Cc1ccsc1CN(C)C(=O)c1ccc(-c2ncn[nH]2)cc1`, with “inactive”. On to `CCc1cc(-c2nccn2CCCc2nn[nH]n2)on1`, for which the call was inactive. For the compound `CC(C)NC(=O)C1CCC(Cn2c(=O)c3sccc3n(CC(=O)NCc3ccco3)c2=O)CC1` (stereo not given), the compound was classed as inactive. Regarding `Cc1nc(N2CCCCC2)ncc1C(=O)N1CCC2(CCN(C)C2)CC1`, the result was inactive.

Turning to `CCN(CC)Cc1cnc2c(C(=O)Nc3cccc4cc(C)oc34)cnn2c1`, the result was inactive.

As for `Cc1ccc(-c2cc(Nc3ccc(C(N)=O)cc3)nc(C)n2)cc1`, the outcome was inactive. Turning to `COc1ccc(N2CCCS2(=O)=O)cc1NC(=O)COc1ccc(C)cc1`, the compound was called inactive.

With `CCc1nc2nc(C)[nH]n2c(=O)c1NC(=O)Nc1cccc(C(F)(F)F)c1`, the result was inactive. On to `CC1CNC(=O)CCN1Cc1ccc2cccc(Cl)c2n1` (stereo not given), for which the compound was called inactive. Take `COc1ccc(OC)c(S(=O)(=O)Nc2ccc(Sc3c(C)c(C)nc4ncnn34)cc2)c1`: the result was inactive. In the case of `Cc1cc(C)c(CN2CCN(Cc3ccccc3Cl)S2(=O)=O)c(C)c1` it was “inactive”; in that of `NC(=O)c1cccc(CC2CCN(C(=O)CCc3cn4ccccc4n3)C2)c1` (stereo not given), “inactive”; in that of `Nc1ccc(S(=O)(=O)Nc2cccc(Cl)c2)cc1S(N)(=O)=O`, “active”. Regarding `O=C(CN1CCN(Cc2ccccc2Cl)S1(=O)=O)Nc1ccc2c(c1)OCCO2`, the result was inactive. For the compound `Cc1ccc(C2=CC(c3ccc(F)cc3)n3nc(NC(=O)CC(C)C)nc3N2)cc1` (stereo not given), the call was inactive. Turning to `CCOc1ccc(N(Cc2nc3nc(C)cc(C)n3n2)C(=O)c2ccco2)cc1`, the outcome was inactive. Then `CCCNC(=O)NCC1CCCN(Cc2ccco2)C1` (stereo not given), with “inactive”; and `O=C(Nc1nc2n(n1)C(c1ccccc1Cl)C=C(c1ccccc1)N2)c1ccccc1F` (stereo not given), with “active”; and `CCOC(=O)Cn1c(=O)n(-c2ccc(C)c(C)c2)c2nc(-c3ccccc3C)nc(C(N)=O)c21`, with “inactive”. Then `CCOc1cc(-c2c(-c3ccccc3)ncn2Cc2c(C)n[nH]c2C)ccc1OC`, with “inactive”; and `CCOc1ccc(CCNC(=O)CN2C(=O)C=C(CC(=O)OC)Nc3ccccc32)cc1OCC`, with “inactive”.

For the compound `CCn1ccc(-c2n[nH]c(=O)n2Cc2ccccc2F)n1`, the call was inactive.

As for `CCc1nc(C)sc1CNC(=O)[C@H](N)CC(C)C`, the compound was called inactive. As to `COc1ccc(N2C(=O)CCS2(=O)=O)cc1S(=O)(=O)Nc1cc(Cl)ccc1C`, the outcome was inactive. `COC(C)(C)Cn1ccnc1-c1ccc(Oc2ncccn2)cc1`: the outcome was inactive. In the case of `O=C(O)CC1CNCCN(C(=O)c2cccc(Oc3ccccc3)c2)C1` (stereo not given) it was “inactive”. `CCn1c(=O)n(-c2ccc(C)c(C)c2)c2nc(-c3ccc(F)cc3F)nc(C(N)=O)c21`: the outcome was inactive. In the case of `O=C(NCc1ccccc1)c1nc(N2CCOCC2)c2oc3ccccc3c2n1`, the call was inactive. In the case of `CCOCCCNC(=O)C1CCN(c2ccc(-c3ccc(C)cc3)nn2)CC1`, the result was inactive. Then `Cc1ccc(S(=O)(=O)N2CCN(c3cc(-c4cccc(F)c4)ncn3)CC2)cc1C`, with “inactive”; and `COc1ccc(C(=O)N(Cc2nc3nc(C)cc(C)n3n2)c2ccc(F)cc2)cc1`, with “inactive”.

With `CCOc1ccc(NC(=O)Nc2c(C)nc3nc(C4CC4)[nH]n3c2=O)cc1`, the compound was classed as inactive.

On to `O=C(Nc1nc2n(n1)C(c1ccccc1)C=C(c1ccc(Cl)cc1)N2)c1ccc(F)cc1` (stereo not given), for which the compound was classed as inactive. On to `CC(=O)N1CCN(Cc2nc3c(C)c(C)ccc3[nH]2)CC1`, for which the outcome was inactive. In the case of `CC(c1cccs1)N(C)Cc1cnc(-c2ccco2)nc1` (stereo not given) it was “inactive”.
